Consider ten compounds from PubChem BioAssay.

A short description of assay [1]: inhibitors of TNFa-induced NFkB p65 translocation, primary screen, imaging, HUVEC, MLSMR starter and 10KST1 sets (AID 438;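 active means inhibition above 20% together with a positive visual image hit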;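 further: compound added about 3h40 before a 20 min TNFalpha stimulation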;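 on inhibition: signal is the nuclear over cytoplasmic p65 intensity ratio per well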). Particulars: HUVEC TNFa-induced p65 nuclear translocation; cell count: measured here: nuclei count (cytotoxicity indicator), at 2.08 µM; inhibition: at 2 µM, stronger effect = higher value, 0% TNFa-plus-vehicle, 100% no-TNFa wells.
Assay [2] in a line: reduction of polyQ htt aggregates in cells – imaging, exon1htt(103Q)mCFP cells, high-content imaging, primary screen (AID 483;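 active means visual image review flags a hit and inhibition of aggregation exceeds 20%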;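 further: compound exposure lasted 3 days before fixation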;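 on nuclei count: percent of the per-plate median nuclei count of sample wells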). To be noted: exon1htt(103Q)mCFP cell line, aggregate imaging, at 2 µM; inhibition of aggregation: stronger effect = higher value; nuclei count: measured here: cell count, toxicity.
A short description of assay [3]: endothelial E-selectin expression blockers – imaging, HUVEC, immunofluorescence, MLSMR starter and 10KST1 sets, primary screen (AID 487;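 active means visually confirmed hit in the image check and inhibition above 20%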;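 on inhibition: signal is fraction of cell area covered by stained E-selectin grains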;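 on nuclei count: 100% = median nuclei count of all wells on the same plate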). Particulars: HUVEC TNFalpha-induced E-selectin immunofluorescence imaging, at 2 µM; inhibition: stronger effect = higher value; nuclei count: measured here: cell number, toxicity.
Assay [4] addresses Voltage-gated potassium channel subunit beta-2 (Rattus norvegicus) (UniProt P62483). The experiment in a line: inhibitors of rat Kvbeta2 reductase activity – biochemical, NADPH fluorescence, primary screen (AID 622;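 active means fluorescence slope higher than the sample average by over 3 SD, cut at about -0.22 in these data, passing the limit was not always enough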;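 further: slope of raw intensity against log time taken from 70 to 1610 s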). Particulars: recombinant KvBeta, 4-cyanobenzaldehyde reduction, at 10 µM, stronger effect = higher value.
Assay [5] shares this target. The experiment in a line: enhancers of rat Kvbeta2 NADPH turnover – biochemical, NADPH fluorescence, primary screen (AID 623;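 active means NADPH fluorescence slope more negative than the mean of all samples by about 3 SD, 99.7% confidence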;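 further: fluorescence intensity change per second fitted from 20 to 320 s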). Particulars: Recombinant KvBeta, NADPH fluorescence decrease slope, 10 min; at 10 µM; stronger effect = lower value.
The target of assay [6] is Alpha-2C adrenergic receptor (Homo sapiens) (UniProt P18825). The experiment in a line: compounds altering alpha2C-coupled GIRK flux – cell-based, HEK293 alpha2C/GIRK1/2, thallium flux, primary screen (AID 624;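 active means fluorescence slope after compound addition differing from the mean of all screened samples at 99.7% confidence, in either direction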;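 further: slope of fluorescence ratio to pre-addition baseline per second over 15 to 24 s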). Particulars: thallium flux BTC fluorescence, at 10 µM, actives lie on both sides.
Sequence of Alpha-2C adrenergic receptor (Homo sapiens) (P18825 whole entry, looked up): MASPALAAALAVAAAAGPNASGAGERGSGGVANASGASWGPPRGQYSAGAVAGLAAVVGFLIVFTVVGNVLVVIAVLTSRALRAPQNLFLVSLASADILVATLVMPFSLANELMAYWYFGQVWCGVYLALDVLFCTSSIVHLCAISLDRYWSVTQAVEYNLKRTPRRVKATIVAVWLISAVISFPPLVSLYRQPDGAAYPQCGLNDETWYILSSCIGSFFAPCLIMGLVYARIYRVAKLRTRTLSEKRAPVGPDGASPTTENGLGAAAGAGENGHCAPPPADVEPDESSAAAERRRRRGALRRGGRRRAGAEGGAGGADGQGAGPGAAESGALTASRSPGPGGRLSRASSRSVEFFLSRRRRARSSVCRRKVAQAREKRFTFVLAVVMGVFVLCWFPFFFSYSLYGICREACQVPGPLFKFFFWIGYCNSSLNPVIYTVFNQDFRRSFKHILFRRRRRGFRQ
The nature of assay [7]: blockers of RIG-like receptor reporter activation – cell-based, Sendai virus stimulus, luciferase, 10K MLSCN set, TLR/RLR signaling modifier project, primary screen (AID 602276;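 active means inhibition at or above 50% at 10 µM; inactive means inhibition below 50%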;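 further: firefly luciferase from ISG56 promoter only with Renilla not read in this screen; 0% = Sendai virus plus DMSO and 100% = medium plus DMSO without virus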). To be noted: HEK293 RL24 IRF3 luciferase reporter, at 10 µM, stronger effect = higher value.
Assay [8] can be described thus: TLR3 IRF3 reporter activation blockers – cell-based, poly I:C stimulus, luciferase, 10K MLSCN set, primary screen (AID 602277). To be noted: HEK293-TLR3 RL24 IRF3 luciferase reporter, at 10 µM, stronger effect = higher value. On the technique in general: In a reporter assay the amount or activity of a reporter protein is the signal.

SMILES strings stand for the structures. Activity calls are given as the source filed them.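 How the source made its calls, unless noted: active means inhibition of the reporter signal at or above 50%; inactive means inhibition below 50%.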

Sequence of Voltage-gated potassium channel subunit beta-2 (Rattus norvegicus) (P62483 whole entry, looked up): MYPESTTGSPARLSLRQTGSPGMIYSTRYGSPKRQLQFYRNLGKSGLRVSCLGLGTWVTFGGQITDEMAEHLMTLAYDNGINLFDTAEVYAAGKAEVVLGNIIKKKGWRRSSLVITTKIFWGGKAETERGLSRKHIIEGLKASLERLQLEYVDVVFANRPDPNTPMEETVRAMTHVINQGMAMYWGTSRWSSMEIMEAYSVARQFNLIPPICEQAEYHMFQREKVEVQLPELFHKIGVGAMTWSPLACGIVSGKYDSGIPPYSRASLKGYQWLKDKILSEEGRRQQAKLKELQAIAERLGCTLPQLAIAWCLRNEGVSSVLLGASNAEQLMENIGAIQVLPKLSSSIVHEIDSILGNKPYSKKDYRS

In general, inhibition refers to the drop in the measured response relative to a control, in per cent. Consider `CCOC(=O)c1nnc(-c2ccccc2)o1`, for which the cell count in assay [1] is 620. Also, the inhibition in assay [1] was 2.2% (inactive); in assay [3], -14.5% (inactive); in assay [7], 17.6% (inactive); in assay [8], -1.89% (inactive). In addition, the inhibition of aggregation in assay [2] is -2.9% (inactive). In addition, the nuclei count worked out at 114% in assay [2] and 89.7% in assay [3]. In addition, in assay [4], the fluorescence slope was -0.592 (inactive). For the same compound, the NADPH fluorescence slope in assay [5] is -3.3e-05 (inactive). Further, the slope in assay [6] was 0.00603 (inactive).

As for `O=C(NC1CCCc2ccccc21)c1ccc(CNc2c(N3CCOCC3)c(=O)c2=O)cc1` (stereo not given), in assay [1], the cell count stood at 644. The inhibition in assay [1] is -3.4% (inactive); in assay [3], -52.7% (inactive); in assay [7], 12.8% (inactive); in assay [8] it was 27% (inactive). The inhibition of aggregation in assay [2] is 36.3% (active). Also, the nuclei count turned out to be 51.3% in assay [2] and 108% in assay [3]. Further, in assay [4], the fluorescence slope was -0.55 (inactive). In addition, the NADPH fluorescence slope in assay [5] is -2.5e-06 (inactive). Besides, the slope in assay [6] was 0.00556 (inactive).

Regarding `Cc1nc(SCC(=O)CC(=O)OC(C)C)c(C#N)c(C)c1C`, in assay [1], the cell count came to 718. In addition, the inhibition in assay [1] is -3.5% (inactive); in assay [3], 34.6% (inactive); in assay [7], 5.7% (inactive); in assay [8] it was -3.09% (inactive). The inhibition of aggregation in assay [2] was -22.8% (inactive). Also, the nuclei count worked out at 118% in assay [2] and 99.8% in assay [3]. Besides, the fluorescence slope in assay [4] is -0.332 (inactive). The NADPH fluorescence slope in assay [5] was 1.6e-05 (inactive). Further, the slope in assay [6] was 0.00527 (inactive).

For the compound `CCOC(=O)c1ccc(COC(=O)c2cc3ccccc3oc2=O)o1`, the cell count in assay [1] stood at 607. The inhibition in assay [1] is -1.2% (inactive); in assay [3] it was -39.1% (inactive); in assay [7], -6.72% (inactive); in assay [8], -32.7% (inactive). For the same compound, in assay [2], the inhibition of aggregation was 1.7% (inactive). The nuclei count in assay [2] was determined as 101%; in assay [3] it was 96.9%. Besides, in assay [4], the fluorescence slope was -0.48 (inactive). Moreover, in assay [5], the NADPH fluorescence slope was 1.6e-06 (inactive). In addition, the slope in assay [6] was 0.00426 (inactive).

On to `O=C(NCc1ccccc1)c1ccc(OC2CSC2)cc1`, for which the cell count in assay [1] came to 655. Also, the inhibition in assay [1] was -30.1% (inactive); in assay [3], -45.7% (inactive); in assay [7], -8.59% (inactive); in assay [8] it was -14.1% (inactive). Besides, the inhibition of aggregation in assay [2] is 9.3% (inactive). The values for the nuclei count in assay [2] and in assay [3] were 97.9% and 108%, respectively. The fluorescence slope in assay [4] is -0.486 (inactive). Further, in assay [5], the NADPH fluorescence slope is -4.6e-05 (inactive). Moreover, the slope in assay [6] is 0.00606 (inactive).

`CN(C)c1ccnc(NCc2ccccc2)c1C#N`: in assay [1], the cell count turned out to be 286. Also, the inhibition in assay [1] is 2.1% (inactive); in assay [3], -62% (inactive); in assay [7] it was -8.5% (inactive); in assay [8], -26.6% (inactive). For the same compound, the inhibition of aggregation in assay [2] was 19% (inactive). The nuclei count in assay [2] came to 72.9%; in assay [3], 112%. Besides, the fluorescence slope in assay [4] is -0.411 (inactive). Besides, the NADPH fluorescence slope in assay [5] is -3.6e-05 (inactive). Moreover, the slope in assay [6] is 0.00526 (inactive).

For `CC(C)[C@H](NC(=O)OC(C)(C)C)c1nnc(SCC(=O)Nc2ccc(Br)cc2)o1`, the cell count in assay [1] was 402. Also, the inhibition in assay [1] is -6.7% (inactive); in assay [3], -13.2% (inactive); in assay [7], 2.98% (inactive); in assay [8] it was 28.3% (inactive). Besides, the inhibition of aggregation in assay [2] was 6.5% (inactive). The nuclei count came to 107% in assay [2] and 130% in assay [3]. In addition, in assay [4], the fluorescence slope was -0.457 (inactive). In assay [5], the NADPH fluorescence slope was 2.2e-05 (inactive). In addition, the slope in assay [6] was 0.00396 (inactive).

As for `O=C(Cc1cccs1)NCc1ccc(F)cc1`, the cell count in assay [1] was 458. The inhibition is 2.4% (inactive) in assay [1], 56.1% (active) in assay [3], -18.8% (inactive) in assay [7] and -36.3% (inactive) in assay [8]. The inhibition of aggregation in assay [2] is 10.1% (inactive). Moreover, the nuclei count worked out at 107% in assay [2] and 93.3% in assay [3]. Besides, the fluorescence slope in assay [4] is -0.408 (inactive). Also, the NADPH fluorescence slope in assay [5] is -3.6e-06 (inactive). Moreover, the slope in assay [6] was 0.00459 (inactive).

As for `COC(=O)C1=C(C)n2nnnc2NC1c1ccc(Cl)cc1` (stereo not given), in assay [1], the cell count stood at 340. The inhibition in assay [1] was 3.6% (inactive); in assay [3], -119% (inactive); in assay [7] it was 2.58% (inactive); in assay [8] it was 10.6% (inactive). Moreover, in assay [2], the inhibition of aggregation was -8.8% (inactive). For the same compound, the nuclei count in assay [2] turned out to be 99.4%; in assay [3], 80.4%. The fluorescence slope in assay [4] is -0.367 (inactive). The NADPH fluorescence slope in assay [5] was 1.8e-05 (inactive). The slope in assay [6] is 0.00153 (inactive).

Consider `COc1nc(OC)nc(N2CCC(C(=O)NCc3cccs3)CC2)n1`, for which the cell count in assay [1] is 559. The inhibition in assay [1] was -15% (inactive); in assay [3], -1.7% (inactive); in assay [7], -3.8% (inactive); in assay [8] it was -2.92% (inactive). For the same compound, the inhibition of aggregation in assay [2] is -22.8% (inactive). The nuclei count was 112% in assay [2] and 107% in assay [3]. The fluorescence slope in assay [4] was -0.528 (inactive). In addition, the NADPH fluorescence slope in assay [5] is -4.4e-05 (inactive). Also, the slope in assay [6] was 0.00626 (inactive).
